VDR inh – Inhibitors of the vitamin D receptor (VDR): qHTS | Vitamin D3 receptor (Homo sapiens), P11473 | VDR-SRC2-3 peptide fluorescence polarization, 2 h | Potency, µM, inactives show max response, negative = inhibition, usual class: inhibitors | hit rate 0.93% among 400,000 | AID 504847, 2011; also: % is scaled to controls: 0 for no effect and ±100 for the full control effect
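Compounds are added to VDR with labelled SRC2-3 coactivator peptide and held 2 h at room temperature. Inhibition of the VDR–peptide interaction is then read as a change in fluorescence polarization.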
PLK1 PBD inh – qHTS for Inhibitors of PLK1-PDB (polo-like kinase 1 - polo-box domain): Primary Screen; Serine/threonine-protein kinase PLK1 (Homo sapiens), P53350; Plk1 PBD binding of FITC phosphopeptide, fluorescence polarization; hit rate 2.8% among 360,000; Potency, µM, for the others: max response, negative = inhibition, most hits filed as inhibitors; AID 720504, 2013; also: series mostly up to about 57 µM; % is scaled to controls: 0 for no effect and ±100 for the full control effect; nearly all actives have a fitted effect of over 65% in size
Target sequence (P53350 whole entry, looked up, the tested form may be a part): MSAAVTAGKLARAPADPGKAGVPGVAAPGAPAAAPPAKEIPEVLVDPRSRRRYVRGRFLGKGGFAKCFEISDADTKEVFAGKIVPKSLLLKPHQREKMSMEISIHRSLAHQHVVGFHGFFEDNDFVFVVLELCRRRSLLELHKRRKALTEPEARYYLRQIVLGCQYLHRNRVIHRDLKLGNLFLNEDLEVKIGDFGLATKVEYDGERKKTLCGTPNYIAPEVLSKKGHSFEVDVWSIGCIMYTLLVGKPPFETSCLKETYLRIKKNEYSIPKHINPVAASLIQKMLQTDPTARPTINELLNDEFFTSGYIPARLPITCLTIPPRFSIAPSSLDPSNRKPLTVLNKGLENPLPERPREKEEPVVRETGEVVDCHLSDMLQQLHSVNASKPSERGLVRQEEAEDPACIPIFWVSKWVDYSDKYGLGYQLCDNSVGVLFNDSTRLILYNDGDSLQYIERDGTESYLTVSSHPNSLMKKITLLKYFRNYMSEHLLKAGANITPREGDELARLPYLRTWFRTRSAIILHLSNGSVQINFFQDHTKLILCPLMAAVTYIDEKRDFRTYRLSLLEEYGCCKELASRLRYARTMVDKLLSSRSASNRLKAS
Pin1 inh – qHTS Assay to Find Inhibitors of Pin1. Peptidyl-prolyl cis-trans isomerase NIMA-interacting 1 (Homo sapiens), Q13526. Pin1 FP peptide displacement, HiFluor488, 10 min. Potency, µM (top dose mostly 115 µM), inactives show top-dose activity, negative = inhibition, hits mostly inhibitors. hit rate 0.009% among 390,000. AID 504891, 2011; active = well fitted inhibition curve with a large enough effect in the polarisation, with a control signal flat, not every such curve was filed as active; inconclusive = small, poorly fitted or top-dose-only effect, or effect the other way, or a change in a side signal; inactive = no such curve, though single readings can be large or run the other way; the % refers to the polarisation; also: % is scaled to controls: 0 for no effect and ±100 for the full control effect
Tb PFK inh – qHTS Assay to Find Inhibitors of T. brucei phosphofructokinase | ATP-dependent 6-phosphofructokinase (Trypanosoma brucei brucei), O15648 | T. brucei PFK, ADP-Glo luminescence | Potency, µM (highest dose often 57.5 µM), without a hit: top-dose activity, negative = inhibition, hits mostly inhibitors | hit rate 0.17% among 330,000;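 also: 0% = uninhibited 1x PFK enzyme wells and -100% = no-enzyme wells; nearly all actives have a fitted effect of over 60% in size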
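PFK 1.25 nM, F6P 0.5 mM, ATP 0.1 mM, 0.1 M TEA pH 8.0, 5 mM MgCl2, 0.01% Tween20, 0.1% BSA; 45 min RT. ADP-Glo readout. qHTS titration up to 57 uM; curves fitted, compounds curve-classed.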
TDP1 block – qHTS Assay for Inhibitors of Tyrosyl-DNA Phosphodiesterase (TDP1). Tyrosyl-DNA phosphodiesterase 1 (Homo sapiens), Q9NUW8. recombinant TDP1, AlphaScreen DNA substrate cleavage. Potency, µM (titrated, usually from 130 µM), for the others: at the highest dose activity change, negative = inhibition, hits mostly inhibitors. hit rate 0.28% among 350,000. AID 485290, 2010; also: % is scaled to controls: 0 for no effect and ±100 for the full control effect; nearly all actives have a fitted effect of over 40% in size
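Compounds were preincubated with Tdp1 (1 nM final) for 15 min at room temperature before substrate (15 nM final) started a 5 min reaction; beads (10 ug/ml final) were then added for 10 min before AlphaScreen detection.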
S-ASM inh – Inhibitors of Secretory Acid Sphingomyelinase (S-ASM): qHTS. hit rate 0.006% among 340,000. Potency, µM (highest dose often 57.5 µM), without a hit: top-dose activity change, negative = inhibition, actives largely listed as inhibitors. AID 504937, 2011. placental ASM, HMU-PC fluorogenic substrate, 60 min
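Human placenta-derived ASM enzyme was preincubated with compound for 10 minutes at room temperature, then given fluorogenic substrate HMU-PC0 (9 uM final) for 60 minutes at 37 °C; a pH 10 stop preceded fluorescence reading at Ex 386/Em 447 nm.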
Numbers without * were called inactive; i = inactive; ? = inconclusive; . = no result shown; ! = not confirmed by another sample; [ ] = remark or other dose. This is a sample that favours compounds with a hit; in the whole collection about 3.1% have one here. Unless noted, calls follow the shape of the dose curve; as a rule, active = well fitted curve in the direction sought with a large enough effect; inconclusive = small, poorly fitted or top-dose-only effect, or another doubt; inactive = no such curve, though single readings can be large; an effect the other way counts as inactive or inconclusive. Potency is read from the fitted curve at half-maximal effect.

SMILES | VDR inh | PLK1 PBD inh | Pin1 inh | Tb PFK inh | TDP1 block | S-ASM inh
O=C(O)c1ccc(/C=N/NC(=O)c2ccc(CN3c4cccc5cccc(c45)S3(=O)=O)cc2)cc1 | -2% | 34µM* | . | -7% | . | 6%
O=C(O)C(Cc1ccc2c(c1)oc1ccccc12)NCP(=O)(O)O (stereo not drawn) | 1% | . | . | . | 6% | .
Cc1ccc(C(=O)n2nc(-c3ccco3)nc2N)cc1 | -18% | -9% | 6% | -2% | 5% | 12%
O=C(NCCS(=O)(=O)N1CCN(c2ccccc2F)CC1)C1CC(=O)N(c2ccccc2)C1 (stereo not drawn) | 6% | -4% | 11% | 1% | 1% | -1%
CC1(C)c2ssc(=S)c2-c2ccccc2N1C(=O)c1ccco1 | ? | 15µM* | -6% | 2% | 5% | ?
S=C(NCCCN(Cc1ccc(Cl)c(Cl)c1)c1ccc(Br)cn1)NCCc1cnc[nH]1 | . | . | -4% | . | . | .
COc1cc(OC)c2cc[nH]c2c1 | 3% | 5% | -2% | 0% | 4% | -1%
CCOC(=O)c1cc([N+](=O)[O-])c([N+](=O)[O-])cc1NC(C)=O | ? | 8.4µM* | 8% | -6% | 8% | 2%
CC(C)OC(=O)n1c(=S)oc2ccccc21 | -9% | -8% | 5% | -7% | -1% | 3%
CC1CCN(S(=O)(=O)c2cc(C(=O)Nc3ccc(Br)cc3F)n(C)c2)CC1 | 1% | . | -4% | . | 2% | .
Cc1ccc(NC(=O)c2ccc(Br)cc2)c(C(=O)c2ccccc2)c1 | -18% | . | 7% | . | -4%[12.3 µM] | .
CCOc1ccccc1N(C)C(=O)CCS(=O)(=O)c1ccc2c(c1)NC(=O)C(C)S2 (stereo not drawn) | ? | 27µM* | 0% | 1% | 5% | 3%
CCN(CC)c1ccc(NC(=O)c2ccco2)cc1 | -6% | -2% | -9% | -1% | -7% | 0%
O=C(O)CCN1C(=O)/C(=C2\C(=O)N(Cc3ccc(F)cc3)c3ccccc32)SC1=S | ? | 19µM* | -5% | -3% | -9% | -12%
Cc1cc2c(s1)c1cnn(Cc3cc(F)c(F)c(F)c3F)c(=O)c1n2C | . | . | 2% | . | . | .
CCSc1nnc(NC(=O)CSc2nccn2-c2cccc(C)c2C)s1 | ? | 3.8µM* | 7% | -1% | 7% | -11%
COc1cc(C(c2sc3nc(C)nn3c2O)N2CCC3(CC2)OCCO3)cc(OC)c1OC (stereo not drawn) | -26% | 3µM* | -1% | 0% | 2% | -1%
Cc1cc(-c2ccc(N=Nc3cc(S(=O)(=O)O)c4ccccc4c3N)c(C)c2)ccc1N=Nc1cc(S(=O)(=O)O)c2ccccc2c1N | . | . | . | . | 13% | .
CCN(CC)CC(=O)c1ccc(-c2ccccc2)cc1 | 40µM* | ? | 32% | ? | 6% | 0%
COCC(C)NC(=O)C(C)N1c2cccc3cccc(c23)S1(=O)=O (stereo not drawn) | -7% | 3% | -5% | -5% | 20µM* | 30%
O=C(CCC1N=C2c3ccccc3N=C(SCc3ccccc3F)N2C1=O)NCc1ccccc1 (stereo not drawn) | 11% | . | 0% | . | 1% | .
O=C(O)c1cc(-c2ccc(-c3ccc(F)cc3)o2)nc2ccccc12 | ? | 15µM* | -4% | -7% | -3% | i
CC(=NNC(=S)N1CCCC1)c1ccccn1 | . | 24µM* | . | . | . | .

Screening data (PubChem)
